High-throughput results: PubChem, National Center for Advancing Translational Sciences (NCATS)
Compounds with a hit are over-represented: about 19% of the library has one in this group of screens.
DT40 TDP1 CPT: qHTS for Inhibitors of human tyrosyl-DNA phosphodiesterase 1 (TDP1): qHTS in cells in presence of CPT. actives 12% (n = 420,000). Potency, µM (series often up to 46.2 µM), without a hit: at the top dose activity change, negative = growth inhibition, most hits filed as inhibitors. chicken DT40 Tdp1-/-;hTDP1 cells + 20 nM CPT, ATP luminescence, 48 h. AID 686979, 2013; note: potency is the fitted concentration of half-maximal effect; nearly all actives have a fitted effect of over 55% in size
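Cell growth measured by CellTiter-Glo luminescence after a minimum 48 h, 37 C compound exposure with 20 nM CPT in Tdp1-knockout DT40 cells stably expressing hTDP1, seeded 400/well; qHTS titration format.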
IL-1B inflam inh: qHTS for Inhibitors of Inflammasome Signaling: IL-1-beta AlphaLISA Primary Screen; THP-1 LPS/ATP IL-1B secretion, AlphaLISA, 16 h; stronger effect = lower value; activity change, % at 57.5 µM; actives 4.7% (n = 360,000); AID 743279, 2014; in the data active = activity change below about -50%; inconclusive = mostly about -30% to -49%
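Secreted IL-1B measured by AlphaLISA bead assay after 16 h compound exposure of THP-1 cells; compounds (final up to 57.5 uM) added 1 h before LPS (250 ng/mL) and ATP (1.25 mM) stimulation; lower signal means less secretion.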
HT1080NT lethal: qHTS for induction of synthetic lethality in tumor cells producing 2HG: qHTS for the HT-1080-NT fibrosarcoma cell line. HT-1080-NT fibrosarcoma viability, CellTiter-Glo ATP luminescence, 48 h. Potency, µM (top dose mostly 46.1 µM), without a hit: at the highest dose activity, negative = less viability, actives largely listed as cytotoxic. actives 1.6% (n = 360,000). AID 686970, 2013;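 note: NT is the 2HG producing partner of a matched IDH1 knockdown line; potency is the fitted concentration of half-maximal effect; 0% = DMSO-treated cells and -100% = media-only wells without cells; nearly all actives have a fitted effect of over 55% in size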
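Compounds were tested in concentration-response format on HT-1080-NT cells for 48 hours at 37 degrees C. Cell viability came from CellTiter-Glo luminescence; curves were classified by r2, response magnitude and activity.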
uPA generation: qHTS for Inhibitors of Cell Surface uPA Generation. cell surface uPA generation assay, qHTS. Potency, µM (top dose mostly 38.3 µM), without a hit: top-dose activity change, negative = inhibition, actives largely listed as inhibitors. actives 0.31% (n = 330,000); active = well fitted inhibition curve with a large enough effect; inconclusive = small, poorly fitted or top-dose-only effect; inactive = no such curve, though single readings can be large or run the other way; tested in mouse RAW 264.7 cells; note: potency is the fitted concentration of half-maximal effect; nearly all actives have a fitted effect of over 55% in size
HT1080 IDH1KD tx: qHTS for induction of synthetic lethality in tumor cells producing 2HG: qHTS for the HT-1080-IDH1KD cell line. actives 2% (n = 360,000). Potency, µM (top dose mostly 46.1 µM), for inactives: top-dose activity, negative = toxicity, hits mostly cytotoxic. AID 686971, 2013. HT-1080 IDH1 knockdown viability, ATP luminescence, 48 h;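 note: potency is the fitted concentration of half-maximal effect; 0% = DMSO wells and -100% = cell-free medium wells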
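Knockdown cells (IDH1KD HT-1080) received compounds 2 h after plating at 750 cells/well and were kept 48 h at 37 °C in 5% FBS RPMI. A CellTiter-Glo luminescence read gave % activity for curve fitting.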
DT40 TDP1 no CPT: qHTS for Inhibitors of human tyrosyl-DNA phosphodiesterase 1 (TDP1): qHTS in cells in absence of CPT; DT40 Tdp1-/- hTDP1 cells, no CPT, ATP luminescence, 48 h; Potency, µM (titrated, usually from 46.2 µM), inactives show top-dose activity change, negative = growth inhibition, usual class: inhibitors; actives 15% (n = 420,000); AID 686978, 2013; note: potency is the fitted concentration of half-maximal effect; nearly all actives have a fitted effect of over 55% in size
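Seeded 400 DT40-hTDP1 cells/well (vehicle DMSO, no 20 nM CPT); pinned compounds; ≥48 hr at 37 °C; CellTiter-Glo luminescence as viability measure.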
* hit, by the source's call; ? = inconclusive; . = not tested or not shown; [ ] = remark or other dose. Unless noted, calls come from the whole dose curve; as a rule, active = well fitted curve in the direction sought with a large enough effect; inconclusive = small, poorly fitted or top-dose-only effect, or another doubt; inactive = no such curve, though single readings can be large; an effect the other way counts as inactive or inconclusive. Unless noted, % is set by controls: 0 for no effect and ±100 for the full control effect.

SMILES | DT40 TDP1 CPT | IL-1B inflam inh | HT1080NT lethal | uPA generation | HT1080 IDH1KD tx | DT40 TDP1 no CPT
Cc1ccc(NS(=O)(=O)c2ccc(C(=O)NNC(=O)c3ccccc3O)cc2)cc1 | ? | 63.6 | -23.8% | -10.7% | ? | 23.1µM*
Cc1ccnn1CC(=O)N/N=C/c1ccc([N+](=O)[O-])s1 | 25.9µM* | 29.6 | ? | ? | -20.6% | 23.1µM*
Cc1[nH]n(-c2ccccc2)c(=O)c1C(c1cc(Cl)ccc1O)c1c(C)[nH]n(-c2ccccc2)c1=O | -19.2% | . | . | . | . | ?
Cc1cccc(C(=O)Nc2nnc(S(=O)(=O)N3CCCc4ccccc43)s2)c1 | ? | . | . | . | . | 16.4µM*
COc1cccc(-c2csc(N3CCN(C(=S)NCC(C)C)CC3)n2)c1 | 18.4µM* | -24.1 | -12.0% | -5.4% | -11.3% | ?
Cc1ccc(-n2ncc3c2CC(C)(C)CC3NC(=O)C2CCOCC2)cc1 (configuration not stated) | -9.6% | 11.1 | 4.1% | 2.3% | 9.9% | -15.2%
O=C(NCCN1CCCCC1)Nc1ccc(Br)cc1 | 4.1% | -22.6 | -11.5% | 1.9% | -3.6% | -7.5%
CC(C)(C)OC(=O)N1CCC(c2c(C(=O)N3CCN(C(=O)c4ccco4)CC3)cnn2-c2ccccc2)CC1 | -14.3% | . | . | . | . | -7.7%
CN1c2c(nc(N)[nH]c2=O)NCC1CNc1ccc(C(=O)NC(CCC(=O)O)C(=O)O)cc1 (configuration not stated) | 5.2% | . | . | . | . | ?
CCCCCCCCCCCCCCCC(=O)NC(C)C | 8.3% | . | . | . | . | -0.3%
CC(C)C(O)(c1ccccc1)C(CN1CCOCC1)c1ccccc1 (configuration not stated) | ? | 24.5 | 0.8% | -11.0% | 7.2% | ?
COC(=O)[C@H](CC(C)C)NCc1cccc(CN[C@@H](CC(C)C)C(=O)OC)c1 | ? | 23.0 | 1.0% | 10.3% | 3.3% | -26.5%
Cc1ccc(S(=O)(=O)Nc2ccc3[nH]c(=O)sc3c2)cc1C | ? | . | . | . | . | 16.4µM*
CC(C)(CO)Nc1ncnc2onc(-c3ccc(F)cc3)c12 | -5.0% | 8.0 | -15.3% | -8.9% | -6.8% | -26.5%
c1cncc(C2SCCCS2)c1 | -10.2% | 36.8 | 0.5% | . | 0.1% | -10.5%
COc1ccc(Nc2ncc(C(=O)N3CCN(c4cccc(Cl)c4)CC3)c3ccccc23)cc1 | 14.6µM* | . | . | . | . | 4.61µM*
CN1CCN(CC(=O)N2c3ccccc3C(C)(c3ccccc3)CC2(C)C)CC1 (configuration not stated) | 16.4µM* | -11.2 | -23.5% | -15.2% | ? | 18.4µM*
O=C(Nc1cccc(C(F)(F)F)c1)c1ccc(-c2ccc(F)c(F)c2)c2ccoc12 | ? | -14.6 | ? | . | 25.9% | ?
COc1ccc(CNC(=O)O[C@H]2CN(C(=O)OC(C)C)N(C(=O)OC(C)C)[C@@H]3CN(S(=O)(=O)c4ccc(C)cc4)C[C@]23O)cc1OC | ? | -30.0 | 0.0% | . | 0.4% | 23.1µM*
CCOc1ccc(/C=C/c2nc(C#N)c(NCCCOC)o2)cc1 | 2.31µM* | -1.8 | ? | -6.3% | ? | 1.46µM*
CCOC(=O)N1CCN(Cc2nc3cc(NC(=O)C(C)C)ccc3n2C(C)C)CC1 | 5.17µM* | . | . | . | . | 2.59µM*
Cc1ccc(-c2nn(-c3ccccc3)cc2C(=O)Nc2cccc(S(=O)(=O)NC3=NCCC3)c2)cc1 | 2.5% | 0.0 | 0.0% | . | -0.4% | 0.206µM*
Cc1nonc1C(=O)N/N=C/c1ccccc1 | -13.9% | -7.4 | 11.4% | 2.0% | 1.2% | -14.5%
c1ccc(CN2CCC3CC2c2c3cccc2N2CCOCC2)cc1 (configuration not stated) | ? | 27.6 | -0.4% | . | 10.2% | 14.6µM*
CC(Sc1nnc(-c2ccncc2)n1C)C(=O)Nc1nccs1 (configuration not stated) | -0.3% | -3.3 | 10.8% | -2.1% | 13.5% | 1.8%
SMILES | DT40 TDP1 CPT | IL-1B inflam inh | HT1080NT lethal | uPA generation | HT1080 IDH1KD tx | DT40 TDP1 no CPT
O=C(NCCS(=O)(=O)N1CCCCC1)c1ccc2c(c1)OCO2 | -2.0% | -0.9 | -4.4% | 0.5% | 10.9% | -21.2%
Cc1cnc(CNc2cc(-c3ccc(N(C)C)cc3)ncn2)cn1 | -26.6% | . | . | . | . | -12.2%
Cc1ccc(-n2ncc(C(=O)N3CCN(C(=O)c4ccco4)CC3)c2C2CCN(C(=O)OC(C)(C)C)CC2)cc1C | -7.7% | -4.8 | -1.9% | 4.1% | 8.9% | 8.3%
COc1cc2c(C(=O)N3CCN(c4ccccc4)CC3)c(C)oc2cc1Br | ? | -26.9 | ? | -3.7% | ? | 18.4µM*
COc1ccc(C(=Cc2ccccc2[N+](=O)[O-])C(=O)O)cc1 | -8.8% | -6.7 | -3.6% | -2.5% | -2.8% | -8.2%
Cc1ccccc1NC(=O)c1ccc(NS(=O)(=O)c2cc(C(C)(C)C)cc(C)c2C)cc1 | ? | -19.6 | ? | -6.2% | ? | 14.6µM*
CCc1ccc(N2CC(C(=O)Nc3nc4ccc(S(C)(=O)=O)cc4s3)CC2=O)cc1 (configuration not stated) | 0.3% | 34.8 | -19.3% | -2.8% | -15.0% | -15.2%
CC(C)(C)n1ncc2c(=O)n(CC(=O)NCc3ccco3)cnc21 | ? | 18.8 | -10.8% | -14.4% | -24.8% | ?
COCCOC(=O)C(C#N)c1nc2ccccc2nc1N1CCN(Cc2ccccc2)CC1 (configuration not stated) | 23.1µM* | -7.6 | -2.3% | -4.3% | -0.8% | 16.4µM*
CC(=O)N1CCN(c2ccc(NC(=O)c3ccc4c(c3)OCCO4)cc2Cl)CC1 | ? | -88.3* | -20.9% | -7.4% | -20.4% | ?
CNc1ncnc2c1ncn2[C@H]1CN(Cc2ccc3c(c2)OCO3)C[C@@H](CO)O1 | 11.6µM* | -8.4 | 5.3% | . | 0.2% | ?
COc1ccccc1-c1ccc(SCc2ccccc2F)nn1 | -20.2% | -60.3* | -7.4% | 10.2% | -19.8% | ?
Cn1c(N)c(C(=O)COC(=O)C2(c3ccccc3F)CCCC2)c(=O)n(C)c1=O | ? | -4.3 | -14.1% | 3.9% | -13.2% | ?
COc1ccc(N2C(=O)CC(Sc3nc(C)c4c(n3)CCCC4)C2=O)cc1 (configuration not stated) | 18.4µM* | 51.8 | 14.6µM* | -15.7% | ? | 23.1µM*
CCCCOc1cccc(C(=O)Nc2ccc(NC(=O)c3cccs3)cc2)c1 | 14.6µM* | 27.9 | 20.6µM* | -1.2% | 14.6µM* | ?
CC1CCN(C(=O)Cn2c(=O)oc3cc(S(=O)(=O)N4CCCCC4)ccc32)CC1 | 0.2% | 16.6 | 10.3% | -4.2% | 11.0% | -20.9%
